Assay [1] addresses Myc proto-oncogene protein (Homo sapiens) (UniProt P01106). As to the kind of experiment: ATG_Myc_CIS: Attagene CIS-FACTORIAL HepG2 Assay for human Myelocytomatosis (Myc) Proto-Oncogene Transcription Factor (AID 2282990). The note with it: HepG2, Attagene cis-reporter transcription factor activity; actives raise or lower the signal. The gist of the method: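 Transiently transfected HepG2 cells bearing cis-promoter reporter units for endogenous transcription factors; 24 h exposure. Reporter mRNA measured by RT-PCR, 6-FAM primer extension, HpaI cut and capillary electrophoresis; bidirectional fit relative to DMSO.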

Assay [2] is described as follows: ATG_NF_kB_CIS: Attagene CIS-FACTORIAL HepG2 Assay for human Nuclear Factor Kappa B (NF-kB) (AID 2282991). The note with it: HepG2 Attagene cis-factorial NF-kB reporter mRNA; actives raise or lower the signal. The procedure, abridged: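 Readout is reporter transcript level, gain or loss versus DMSO, measured 24 h post-dose via RT-PCR, fluorescent labelling and capillary electrophoresis. Human HepG2 liver cells carried transiently transfected CIS reporter constructs reflecting endogenous factors.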

Assay [3] can be described thus: ATG_NRF2_ARE_CIS: Attagene CIS-FACTORIAL HepG2 Assay for human Nuclear Factor Erythroid 2 Related Factor 2 (NFR2) response to Antioxidant Response Elements (ARE) (AID 2282992). Particulars: HepG2 Attagene ARE/NRF2 reporter, transcription factor activity; actives raise or lower the signal. The gist of the method:
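Endogenous transcription factor activity read out as reporter transcript levels (RT-PCR plus capillary electrophoresis, fluorescence) in transiently transfected HepG2 cells. Measured at 24 h after dosing; gain or loss of signal fitted versus DMSO.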

The nature of assay [4]: ATG_Oct_MLP_CIS: Attagene CIS-FACTORIAL HepG2 Assay for human Octamer-Binding Transcription Factor (Oct) (AID 2282993). The note with it: HepG2 Attagene cis-factorial Oct reporter, mRNA; actives raise or lower the signal. The gist of the method: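 Transient MRTU transfection of HepG2 → 24 h compound treatment → RNA isolation, reverse transcription, PCR → 6-FAM primer extension, HpaI digest → capillary electrophoresis. Activity fitted both directions against DMSO.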

For assay [5], the target named is Cellular tumor antigen p53 (Homo sapiens) (UniProt P04637). Briefly: ATG_p53_CIS: Attagene CIS-FACTORIAL HepG2 Assay for human p53 Transcription Factor (AID 2282994). The note with it: HepG2 p53 cis-element reporter, Attagene mRNA; actives raise or lower the signal. The gist of the method: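 Endogenous p53 activity read in transiently transfected HepG2 from a cis-element-driven reporter transcript after 24 h exposure. RNA reverse-transcribed, PCR-amplified, fluorescently labelled and sized by capillary electrophoresis; gain or loss fitted against DMSO baseline.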

Assay [6] concerns the target Peroxisome proliferator-activated receptor gamma (Homo sapiens) (UniProt P37231). As to the kind of experiment: ATG_PPARg_TRANS: Attagene TRANS-FACTORIAL HepG2 Assay for human Peroxisome Proliferator-activated Receptor-gamma (PPARg) (AID 2283007; active = hit-call score of the fitted dose curve at least 0.9, where 1 is the maximum). The procedure, abridged: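 After 24 h of chemical exposure, transfected HepG2 cells carrying PPARγ-Gal4 chimera reporter constructs are lysed for RNA. Reporter transcripts are measured by RT-PCR and capillary electrophoresis with fluorescent labelling, and gain of signal is fitted versus DMSO.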

For assay [7], the target named is Nuclear receptor subfamily 1 group I member 2 (Homo sapiens) (UniProt O75469). As to the kind of experiment: ATG_PXR_TRANS: Attagene TRANS-FACTORIAL HepG2 Assay for human Pregnane X Receptor (PXR) (AID 2283008; active = hit-call score of the fitted dose curve at least 0.9, where 1 is the maximum). The gist of the method: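 Transactivation by exogenous PXR–GAL4 fusion measured as reporter transcript induction after 24 h compound treatment of transfected human HepG2 cells. Read-out via RT-PCR and capillary electrophoresis of labelled fragments, fitted upward relative to DMSO.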

Assay [8] has as its target human Retinoic Acid Receptor gamma (RARg), RARG (gene 5916) (UniProt P13631). As to the kind of experiment: ATG_RARg_TRANS: Attagene TRANS-FACTORIAL HepG2 Assay for human Retinoic Acid Receptor gamma (RARg) (AID 2283009; active = hit-call score of the fitted dose curve at least 0.9, where 1 is the maximum). The procedure, abridged: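 TRANS format measured activity of exogenous NR-GAL4 fusion (RARg) in transfected HepG2 liver cells after 24 h dosing. Induced reporter RNA was detected by RT-PCR/capillary electrophoresis fluorescence, analysed in the positive direction against DMSO.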

Assay [9] concerns the target human Peroxisome Proliferator-activated Receptor delta (PPARd), PPARD (gene 5467) (UniProt Q03181). As to the kind of experiment: ATG_PPARd_TRANS: Attagene TRANS-FACTORIAL HepG2 Assay for human Peroxisome Proliferator-activated Receptor delta (PPARd) (AID 2283002; active = hit-call score of the fitted dose curve at least 0.9, where 1 is the maximum). The gist of the method:
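HepG2 cells transiently transfected with GAL4-UAS multiplexed reporter units driven by exogenous chimeric NR-GAL4 proteins; 24 h compound exposure. Reporter mRNA measured by RT-PCR, 6-FAM primer extension, HpaI digestion and capillary electrophoresis; gain of signal fitted relative to DMSO.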

Assay [10] has as its target human Retinoic Acid Receptor beta (RARb), RARB (gene 5915) (UniProt P10826). As to the kind of experiment: ATG_RARb_TRANS: Attagene TRANS-FACTORIAL HepG2 Assay for human Retinoic Acid Receptor beta (AID 2283004; active = hit-call score of the fitted dose curve at least 0.9, where 1 is the maximum). The procedure, abridged:
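Fluorescent capillary-electrophoresis detection of GAL4-UAS reporter mRNA defines the endpoint, with induction over DMSO-treated wells scored as activity. Transiently transfected human hepatoma HepG2 cells expressing exogenous NR–Gal4 proteins are exposed to test chemicals for 24 h.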

The target in assay [11] is human RAR-related Orphan Receptor beta (RORb), RORB (gene 6096) (UniProt Q92753). As to the kind of experiment: ATG_RORb_TRANS: Attagene TRANS-FACTORIAL HepG2 Assay for human RAR-related Orphan Receptor beta (RORb) (AID 2283010; active = hit-call score of the fitted dose curve at least 0.9, where 1 is the maximum). The gist of the method: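 Transfect HepG2 with multiple GAL4-UAS reporter transcription units; dose chemicals for 24 h; isolate RNA, reverse-transcribe and PCR-amplify reporter sequences; label, digest and resolve fragments by capillary electrophoresis; fit increases relative to DMSO.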

For assay [12], the target named is Retinoic acid receptor alpha (Homo sapiens) (UniProt P10276). As to the kind of experiment: ATG_RARa_TRANS: Attagene TRANS-FACTORIAL HepG2 Assay for human Retinoic Acid Receptor alpha (RARa) (AID 2283005; active = hit-call score of the fitted dose curve at least 0.9, where 1 is the maximum). The procedure, abridged:
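HepG2 transiently transfected with multiplex GAL4-UAS reporter units including a human RARa–GAL4 chimera; 24 h compound exposure. Reporter mRNA quantified by RT-PCR, 6-FAM labeling and capillary electrophoresis; gain of signal versus DMSO.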

The nature of assay [13]: BSK_3C_TissueFactor: BioMAP Diversity Plus: 3C Assay for Tissue Factor Biomarker Activity (AID 2282997). The note with it: BioMAP 3C HUVEC, tissue factor biomarker readout; actives raise or lower the signal. The gist of the method: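 In this endothelial system, HUVEC are treated for 24 h and Tissue Factor is assessed by ELISA, normalised to DMSO.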
A short description of assay [14]: BSK_3C_uPAR: BioMAP Diversity Plus: 3C Assay for Urokinase-type plasminogen activator receptor (uPAR) Biomarker Activity (AID 2282998). The note with it: BioMAP 3C HUVEC, uPAR biomarker ELISA; actives raise or lower the signal. The gist of the method: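 ELISA readout of uPAR on human vascular endothelium (umbilical vein primary cells), taken 24 h after chemical dosing. Increases and decreases are both fitted relative to DMSO vehicle.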
In general terms: ELISA stands for enzyme-linked immunosorbent assay.

The nature of assay [15]: BSK_3C_VCAM1: BioMAP Diversity Plus: 3C Assay for Vascular cell adhesion molecule 1 (VCAM1) Biomarker Activity (AID 2282999). The note with it: BioMAP 3C HUVEC, VCAM1 ELISA, cytokine-stimulated; actives raise or lower the signal. The gist of the method:
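HUVEC primary cells, 24 h compound exposure; VCAM-1 by ELISA; gain/loss of signal fitted bidirectionally vs DMSO baseline.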

Assay [16] in a line: BSK_4H_Eotaxin3: BioMAP Diversity Plus: 4H Assay for Eotaxin 3 Biomarker Activity (AID 2283000).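 For outcome: CCL26 protein level quantified by ELISA in parallel with SRB cytotoxicity check.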 Particulars: primary human endothelial cells (HUVEC); actives raise or lower the signal. The gist of the method:
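ELISA quantitation of CCL26 (Eotaxin-3) protein from chemically dosed human vascular endothelial cells at 24 h; increases and decreases both scored relative to DMSO-treated baseline.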

Read-out in assay [17]: Intercellular Adhesion Molecule 1 (ICAM1), ICAM1 (gene 3383)
Briefly: BSK_3C_ICAM1: BioMAP Diversity Plus: 3C Assay for Intercellular Adhesion Molecule 1 (ICAM1) Biomarker Activity (AID 2283003). Particulars: primary human endothelial cells (HUVEC); actives raise or lower the signal. The gist of the method:
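Chemicals are dosed onto primary human umbilical vein endothelium (3C system). After 24 h, ICAM-1 is measured by ELISA, and responses are fitted bidirectionally relative to DMSO.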

A short description of assay [18]: BSK_3C_Proliferation: Cell Proliferation Assessment in the BioMAP Diversity Plus: 3C Assay (AID 2283006).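 For AC50: potency may reflect either rise or fall in cell number versus DMSO.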 Particulars: primary human endothelial cells (HUVEC). The gist of the method: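 Cells (human umbilical vein endothelial, sub-confluent) receive test chemical; after 48 h they are fixed in 10% trichloroacetic acid, stained with 0.1% SRB and read at 560 nm. Activity is referenced to DMSO, fitting increases and decreases.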

Assay [19] concerns the target human Peroxisome Proliferator-activated Receptor alpha (PPARa), PPARA (gene 5465) (UniProt Q07869). Briefly: ATG_PPARa_TRANS: Attagene TRANS-FACTORIAL HepG2 Assay for human Peroxisome Proliferator-activated Receptor alpha (PPARa) (AID 2283001; active = hit-call score of the fitted dose curve at least 0.9, where 1 is the maximum). The procedure, abridged: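 HepG2, transient MRTU transfection, 24 h treatment. RT-PCR → FAM labelling → capillary electrophoresis. Fit vs DMSO, positive direction.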

The structures appear in SMILES notation. Records with an inconclusive call do not appear. Calls of active or inactive are those of the source. Rule for the calls, unless noted: active = hit-call score of the fitted dose curve at least 0.9, where 1 is the maximum; inactive = score below 0.9.

human Peroxisome Proliferator-activated Receptor delta (PPARd), PPARD (gene 5467), sequence (Q03181 whole entry, looked up, the tested form may be a part): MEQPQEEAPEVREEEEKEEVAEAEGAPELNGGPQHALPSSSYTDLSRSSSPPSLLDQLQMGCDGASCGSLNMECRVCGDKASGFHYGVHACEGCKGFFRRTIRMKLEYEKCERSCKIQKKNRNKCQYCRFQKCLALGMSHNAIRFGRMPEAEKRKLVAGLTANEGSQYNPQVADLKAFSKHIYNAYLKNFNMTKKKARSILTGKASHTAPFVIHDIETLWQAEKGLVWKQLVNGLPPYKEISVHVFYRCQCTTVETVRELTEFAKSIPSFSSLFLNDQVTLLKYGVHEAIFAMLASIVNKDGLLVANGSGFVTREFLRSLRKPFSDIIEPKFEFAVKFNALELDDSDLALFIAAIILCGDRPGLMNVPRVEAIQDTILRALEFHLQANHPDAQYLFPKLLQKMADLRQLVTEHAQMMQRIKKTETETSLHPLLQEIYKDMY
Myc proto-oncogene protein (Homo sapiens), sequence (P01106 whole entry, looked up): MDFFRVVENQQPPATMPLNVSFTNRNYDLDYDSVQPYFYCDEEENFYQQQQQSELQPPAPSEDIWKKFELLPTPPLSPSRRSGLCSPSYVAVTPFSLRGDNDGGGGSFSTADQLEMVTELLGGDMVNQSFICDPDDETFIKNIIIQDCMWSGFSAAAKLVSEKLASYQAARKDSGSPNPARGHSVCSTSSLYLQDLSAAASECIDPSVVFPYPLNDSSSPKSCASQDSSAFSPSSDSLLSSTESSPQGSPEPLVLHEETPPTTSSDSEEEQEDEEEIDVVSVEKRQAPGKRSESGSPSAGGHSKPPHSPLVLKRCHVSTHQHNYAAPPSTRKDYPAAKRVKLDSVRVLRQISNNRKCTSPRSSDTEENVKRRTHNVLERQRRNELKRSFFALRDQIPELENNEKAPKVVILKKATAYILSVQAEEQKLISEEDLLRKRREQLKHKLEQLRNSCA
Cellular tumor antigen p53 (Homo sapiens), sequence (P04637 whole entry, looked up): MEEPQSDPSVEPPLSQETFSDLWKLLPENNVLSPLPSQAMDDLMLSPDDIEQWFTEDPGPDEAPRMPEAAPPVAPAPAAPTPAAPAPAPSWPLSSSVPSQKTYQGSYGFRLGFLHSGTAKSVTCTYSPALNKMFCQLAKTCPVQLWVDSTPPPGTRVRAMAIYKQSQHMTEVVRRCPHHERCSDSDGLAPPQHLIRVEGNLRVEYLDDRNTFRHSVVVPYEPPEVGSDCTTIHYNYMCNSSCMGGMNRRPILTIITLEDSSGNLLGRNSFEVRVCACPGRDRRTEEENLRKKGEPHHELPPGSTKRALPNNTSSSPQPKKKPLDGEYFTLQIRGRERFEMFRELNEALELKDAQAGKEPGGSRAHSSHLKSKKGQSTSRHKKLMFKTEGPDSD
Peroxisome proliferator-activated receptor gamma (Homo sapiens), sequence (P37231 whole entry, looked up, the tested form may be a part): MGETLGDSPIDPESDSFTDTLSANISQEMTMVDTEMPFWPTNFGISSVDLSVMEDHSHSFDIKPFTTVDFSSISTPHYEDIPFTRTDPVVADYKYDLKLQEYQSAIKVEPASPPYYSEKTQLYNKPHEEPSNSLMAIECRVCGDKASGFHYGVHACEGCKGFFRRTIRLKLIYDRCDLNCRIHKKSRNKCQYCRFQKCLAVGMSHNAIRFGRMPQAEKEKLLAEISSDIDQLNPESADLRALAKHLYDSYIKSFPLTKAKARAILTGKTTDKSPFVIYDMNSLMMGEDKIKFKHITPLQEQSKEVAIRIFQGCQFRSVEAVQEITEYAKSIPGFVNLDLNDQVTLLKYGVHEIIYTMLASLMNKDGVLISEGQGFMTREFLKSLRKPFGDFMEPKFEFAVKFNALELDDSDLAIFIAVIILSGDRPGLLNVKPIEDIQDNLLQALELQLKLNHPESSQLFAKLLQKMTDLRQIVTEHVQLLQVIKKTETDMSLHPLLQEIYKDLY
Nuclear receptor subfamily 1 group I member 2 (Homo sapiens), sequence (O75469 whole entry, looked up, the tested form may be a part): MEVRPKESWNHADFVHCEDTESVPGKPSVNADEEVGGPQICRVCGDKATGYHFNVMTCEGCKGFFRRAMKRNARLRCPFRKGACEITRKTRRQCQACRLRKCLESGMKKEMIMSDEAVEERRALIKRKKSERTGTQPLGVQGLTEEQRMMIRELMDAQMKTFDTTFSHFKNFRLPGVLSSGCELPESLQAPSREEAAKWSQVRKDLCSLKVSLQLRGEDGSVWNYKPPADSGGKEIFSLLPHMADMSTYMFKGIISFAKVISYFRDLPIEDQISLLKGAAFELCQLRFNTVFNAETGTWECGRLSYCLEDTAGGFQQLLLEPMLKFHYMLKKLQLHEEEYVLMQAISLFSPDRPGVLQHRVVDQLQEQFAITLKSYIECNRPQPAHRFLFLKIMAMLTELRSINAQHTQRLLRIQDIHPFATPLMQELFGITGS
human Retinoic Acid Receptor gamma (RARg), RARG (gene 5916), sequence (P13631 whole entry, looked up, the tested form may be a part): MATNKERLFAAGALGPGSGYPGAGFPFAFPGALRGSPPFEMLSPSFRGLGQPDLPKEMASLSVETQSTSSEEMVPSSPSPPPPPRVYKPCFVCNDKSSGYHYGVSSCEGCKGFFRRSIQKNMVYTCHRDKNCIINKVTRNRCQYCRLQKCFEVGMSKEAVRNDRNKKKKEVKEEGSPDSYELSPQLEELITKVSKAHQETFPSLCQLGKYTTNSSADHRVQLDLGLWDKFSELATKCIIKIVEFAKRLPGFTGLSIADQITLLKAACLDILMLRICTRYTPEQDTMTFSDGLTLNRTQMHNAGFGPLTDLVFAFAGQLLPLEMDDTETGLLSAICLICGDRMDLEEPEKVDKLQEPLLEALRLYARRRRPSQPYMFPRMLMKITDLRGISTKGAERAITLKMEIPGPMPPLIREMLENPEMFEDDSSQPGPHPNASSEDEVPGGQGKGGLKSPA
Retinoic acid receptor alpha (Homo sapiens), sequence (P10276 whole entry, looked up, the tested form may be a part): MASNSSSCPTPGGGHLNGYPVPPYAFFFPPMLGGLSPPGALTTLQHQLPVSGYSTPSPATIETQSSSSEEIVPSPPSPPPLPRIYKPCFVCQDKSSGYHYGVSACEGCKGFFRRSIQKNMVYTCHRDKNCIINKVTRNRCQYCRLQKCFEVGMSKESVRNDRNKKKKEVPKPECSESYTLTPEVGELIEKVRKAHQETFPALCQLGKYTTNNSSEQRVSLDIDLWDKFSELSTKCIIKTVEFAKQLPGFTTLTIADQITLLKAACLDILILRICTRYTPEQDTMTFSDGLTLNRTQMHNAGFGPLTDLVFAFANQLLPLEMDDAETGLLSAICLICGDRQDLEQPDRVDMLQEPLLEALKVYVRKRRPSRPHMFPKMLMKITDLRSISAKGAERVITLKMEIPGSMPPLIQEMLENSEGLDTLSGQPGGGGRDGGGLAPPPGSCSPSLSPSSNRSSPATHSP
human Retinoic Acid Receptor beta (RARb), RARB (gene 5915), sequence (P10826 whole entry, looked up, the tested form may be a part): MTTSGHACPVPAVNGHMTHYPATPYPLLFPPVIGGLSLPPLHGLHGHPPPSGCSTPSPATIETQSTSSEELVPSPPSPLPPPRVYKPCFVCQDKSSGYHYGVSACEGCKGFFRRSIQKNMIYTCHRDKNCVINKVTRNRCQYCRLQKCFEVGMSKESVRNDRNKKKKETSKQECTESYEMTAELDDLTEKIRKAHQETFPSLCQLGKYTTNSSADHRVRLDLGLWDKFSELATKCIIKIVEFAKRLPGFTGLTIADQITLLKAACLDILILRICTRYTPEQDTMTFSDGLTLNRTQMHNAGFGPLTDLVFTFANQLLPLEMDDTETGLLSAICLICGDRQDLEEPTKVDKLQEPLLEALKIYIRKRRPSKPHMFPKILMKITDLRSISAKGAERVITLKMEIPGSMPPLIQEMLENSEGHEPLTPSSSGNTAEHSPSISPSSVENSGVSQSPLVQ
human RAR-related Orphan Receptor beta (RORb), RORB (gene 6096), sequence (Q92753 whole entry, looked up, the tested form may be a part): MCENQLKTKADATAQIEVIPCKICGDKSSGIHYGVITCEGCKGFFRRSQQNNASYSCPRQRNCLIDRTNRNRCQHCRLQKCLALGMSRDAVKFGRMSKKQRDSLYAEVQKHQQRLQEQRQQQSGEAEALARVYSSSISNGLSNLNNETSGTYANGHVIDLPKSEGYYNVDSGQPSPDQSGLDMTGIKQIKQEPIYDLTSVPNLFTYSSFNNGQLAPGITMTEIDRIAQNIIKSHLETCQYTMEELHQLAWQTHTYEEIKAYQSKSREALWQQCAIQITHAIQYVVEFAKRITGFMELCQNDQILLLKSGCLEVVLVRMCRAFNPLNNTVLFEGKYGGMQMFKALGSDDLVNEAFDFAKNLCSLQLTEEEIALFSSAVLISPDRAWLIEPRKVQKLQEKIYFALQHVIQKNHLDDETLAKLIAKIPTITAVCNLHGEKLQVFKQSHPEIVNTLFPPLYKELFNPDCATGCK
human Peroxisome Proliferator-activated Receptor alpha (PPARa), PPARA (gene 5465), sequence (Q07869 whole entry, looked up): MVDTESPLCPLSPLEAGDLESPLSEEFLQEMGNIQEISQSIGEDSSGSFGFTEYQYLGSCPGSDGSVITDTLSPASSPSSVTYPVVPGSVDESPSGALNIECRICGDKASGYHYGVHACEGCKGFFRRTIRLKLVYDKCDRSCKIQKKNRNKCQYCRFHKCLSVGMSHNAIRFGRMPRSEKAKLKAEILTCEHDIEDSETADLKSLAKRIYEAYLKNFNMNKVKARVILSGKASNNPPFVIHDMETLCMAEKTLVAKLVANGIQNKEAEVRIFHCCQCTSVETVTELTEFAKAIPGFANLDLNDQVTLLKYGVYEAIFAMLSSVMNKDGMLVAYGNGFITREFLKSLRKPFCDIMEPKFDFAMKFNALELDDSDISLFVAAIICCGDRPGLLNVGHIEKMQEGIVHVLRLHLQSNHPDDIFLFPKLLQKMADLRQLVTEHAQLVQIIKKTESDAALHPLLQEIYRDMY

For `O=C1C[C@@H]2OCC=C3CN4CC[C@]56c7ccccc7N1[C@H]5[C@H]2[C@H]3C[C@H]46`, the call in [1], in assay [2], in assay [3], in [4], in assay [5] and in assay [6] was inactive. For the same molecule, the call in assay [7] and in assay [8] was inactive.
The term AC50 denotes the concentration at which the activity in the assay is half-maximal. Turning to `C1CCC(C2CCCCC2)CC1`, the call in assay [1], in [2], in assay [4], in assay [9], in assay [10] and in [7] was inactive. Further, the outcome in assay [11] was inactive. Further, in [3], the AC50 is 23.8 µM (active).
On to `COC(F)(C(F)(F)C(F)(F)F)C(F)(C(F)(F)F)C(F)(F)F` (stereo not given), for which the outcome in assay [1], in [2], in assay [3], in assay [4], in [5] and in assay [9] was inactive. For the same molecule, the outcome in [10], in assay [12], in assay [6], in assay [7] and in assay [8] was inactive.
Turning to `Cc1ccccc1OP(=O)(Oc1ccccc1C)Oc1ccccc1C`, the outcome in assay [1], in assay [5], in assay [9], in assay [17] and in assay [6] was inactive. The AC50 was 8.48 µM (active) in assay [3]; 119 µM (active) in assay [4]; 5.08 µM (active) in [13]; 11.1 µM (active) in assay [14]; 11.8 µM (active) in assay [15]; 9.39 µM (active) in assay [16]. For the same molecule, the values for the AC50 in assay [18] and in assay [7] were 8.31 µM (active) and 0.0985 µM (active), respectively.
Consider `CC1CC(=O)O1` (stereo not given), for which the result in assay [1], in assay [3], in [4], in assay [9], in assay [6] and in [7] was inactive.
In the case of `O=[N+]([O-])c1ccc(Nc2ccccc2)cc1`, the result in assay [1], in [2], in assay [3], in assay [4], in [5] and in [13] was inactive. Besides, the result in assay [14], in assay [15], in assay [16], in assay [19], in [17] and in [18] was inactive. For the same molecule, the molecule was classed as inactive in [6]. Further, the AC50 in [7] is 12.3 µM (active).
